# A selection: hits, their analogues and other compounds. The true share with any hit is near 1.2%.
# TrxR1 substrate – substrates of rat thioredoxin reductase 1; 390,000 compounds, 0.01% hits; AID 588456; Potency, µM (highest dose often 114 µM); purified TrxR1 substrate turnover, NADPH consumption readout; note: nearly all actives have a fitted effect of over 50% in size
#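 Rat TrxR1, dispensed at 90 nM, was prereduced with 400 uM NADPH (final) for 5 min at ~22 deg C, then incubated with compound 15 min before 400 uM selenite. A first-read NADPH fluorescence drop versus no-compound background flagged substrates.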
# IDH1 R132H inh – blocks human mutant IDH1 R132H enzyme | O75874 | IDH1-R132H enzyme, NADPH consumption, diaphorase/resazurin fluorescence | Potency, µM (series often up to 76.6 µM), hits mostly inhibitors | 390,000 compounds, 0.093% hits; note: nearly all actives have a fitted effect of over 65% in size
#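 IDH1-R132H (0.5 ug/mL) preincubated 30 min with compound, then NADPH (0.016 mM) and alpha-KG (2 mM) added; 80 min at RT, pH 7.5. Remaining NADPH coupled via diaphorase/resazurin to fluorescence (540/590 nm); concentration-response curves normalized to no-enzyme control.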
# GLS inh – inhibitors of human glutaminase (GLS); GLS enzymatic activity, qHTS titration; Potency, µM (titrated, usually from 45.5 µM), most hits filed as inhibitors; O94925; 410,000 compounds, 0.21% hits
#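 hKGA; 45 mM KH2PO4 pH 8.2 + 0.02% Tween-20; cpd via pin tool; 1 mM Gln soln; GluOx/HRP/Amplex Red; RT 30 min; fluor. t0 & final.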
# rTrxR1 inhibitor – inhibitors of rat thioredoxin reductase 1 | O89049 | recombinant rTrxR1, NADPH fluorescence consumption, selenite substrate | Potency, µM (doses to about 114 µM), actives largely listed as inhibitors | 390,000 compounds, 1% hits; note: nearly all actives have a fitted effect of over 65% in size
#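 Rat TrxR1 (90 nM in the dispensed reagent) was pre-reduced with 400 uM NADPH for 5 min at room temperature, then incubated with compound for 15 min. After 400 uM selenite was added, NADPH fluorescence (Ex 340/Em 450 nm) was followed for 8 min.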
# Resorufin autofl – autofluorescence interference, mutant IDH1 hit counter-screen | Resorufin detection reagent fluorescence interference, cell-free | 750 tested, under 10 active | shares compounds with IDH1 R132H inh | inhibition of signal, % at 51.2 µM
# WT IDH1 inh – wild-type IDH1 (human) inhibition counterscreen; shares compounds with IDH1 R132H inh; WT IDH1 enzyme, NADPH diaphorase/resazurin fluorescence; Potency, µM (highest dose often 115 µM), hits mostly inhibitors; 750 compounds, 9% hits; AID 623995; note: nearly all actives have a fitted effect of over 55% in size
# IDH1 R132H conf – mutant IDH1 (human) inhibition, confirmed; shares compounds with IDH1 R132H inh; IDH1 R132H enzyme, NADPH diaphorase/resazurin fluorescence; Potency, µM (highest dose often 76.6 µM), most hits filed as inhibitors; 750 compounds, 83% hits; AID 624002; note: nearly all actives have a fitted effect of over 50% in size
# Hits are given with their value; i = inactive; ? = inconclusive; nt = no result given; [ ] = another dose, or the depositor's remark. Calls come from the whole dose curve; as a rule, active = well fitted curve in the direction sought with a large enough effect; inconclusive = small, poorly fitted or top-dose-only effect, or another doubt; inactive = no such curve, though single readings can be large; an effect the other way counts as inactive or inconclusive.
SMILES,TrxR1 substrate,IDH1 R132H inh,GLS inh,rTrxR1 inhibitor,Resorufin autofl,WT IDH1 inh,IDH1 R132H conf
COc1cccc(C2c3c(-c4ccccc4O)n[nH]c3C(=O)N2Cc2ccco2)c1 (stereo not drawn),i,52.1µM,i,i,i,i,39.8µM
COc1ccc(N(C(=O)c2ccco2)C(C(=O)NC2CCCC2)c2cccs2)cc1 (stereo not drawn),i,?,i,i,i,i,?
COc1ccc(C2CC(c3cccs3)=NN2C(=O)c2ccccc2)cc1OC (stereo not drawn),i,i,?,i,nt,nt,nt
CCC(C)C1NC(=O)C(Cc2ccc(O)cc2)NC(=O)C(N)CSSCC(C(=O)N2CCCC2C(=O)NC(CC(C)C)C(=O)NCC(N)=O)NC(=O)C(CC(N)=O)NC(=O)C(CCC(N)=O)NC1=O (stereo not drawn),nt,nt,i,nt,nt,nt,nt
CCCCN1CC[C@H]2C=CC[C@@H](C(=O)NCc3cccnc3)[C@H]2C1=O,i,nt,nt,i,nt,nt,nt
c1ccc(N(c2ccccc2)c2nc(-n3ccnc3)nc(-n3ccnc3)n2)cc1,i,?,i,i,i,i,25µM
COc1ccccc1NC(CC(=O)c1ccccc1)C(=O)OCC(=O)c1ccc(C)cc1 (stereo not drawn),i,i,i,i,nt,nt,nt
O=C1C=CC(=O)N1c1ccccn1,i,i,i,?,nt,nt,nt
O=S(=O)(O)c1cc(O)c2cc(Nc3ccccc3)ccc2c1,i,i,?,?,nt,nt,nt
Cc1cccc(N(C(=O)c2snc(C(N)=O)c2N)C(C(=O)NCc2ccccc2)c2ccncc2)c1 (stereo not drawn),i,?,i,i,i,i,35.5µM
COc1ccc(OC)c(N(C(=O)c2snc(C(N)=O)c2N)C(C(=O)NCc2ccccc2)c2ccc(O)cc2)c1 (stereo not drawn),i,?,i,i,i,i,22.4µM
Cc1nn(-c2ccccc2)c2c1N(CCCC(=O)NCc1ccc(OC(C)C)cc1)C(=O)CS2,i,i,i,i,nt,nt,nt
COc1cc(Br)cc(/C=N/N(CCO)C2=NS(=O)(=O)c3ccccc32)c1OC,i,13µM,i,i,i,i,25µM
Cc1ccc(-c2c(C)n3c4c(=O)n(C)c(=O)n(C)c4nc3n2CCO)cc1,i,i,i,i,nt,nt,nt
Cc1nc(-c2ccc(S(=O)(=O)N3CCN(c4cccc(Cl)c4)CC3)cc2)co1,i,i,i,i,nt,nt,nt
O=c1[nH]c(/C=C/c2ccc([N+](=O)[O-])cc2)c([N+](=O)[O-])c(=O)[nH]1,i,46µM,i,i,i,i,32µM
O=C(NC1CCCC1)C(c1ccncc1)N(C(=O)c1ccco1)c1ccc(F)c(Cl)c1 (stereo not drawn),i[0.0914 µM],?,i,i,i,i,40µM
CCc1ccc(C(=O)c2cn(Cc3ccc(F)cc3)c3cc(OC)c(OC)cc3c2=O)cc1,i,?,i,i,i,i,?
CCCc1noc2c1C(c1cc(Br)ccc1F)C(C#N)=C(N)N2 (stereo not drawn),i,52µM,i,i,i,i,40µM
COc1cccc(Nc2nc3c(S(=O)(=O)c4cc(C)ccc4C)nnn3c3ccsc23)c1,i,?,i,i,i,i,?
CC(C)(C)n1ncc2c(=O)n(Cc3ccc(SC(=O)O)cc3Cl)cnc21,i,nt,nt,i,nt,nt,nt
C[C@H](CO)N1C[C@H](C)[C@@H](CN(C)C(=O)Nc2ccc(C(F)(F)F)cc2)Oc2ccc(NC(=O)c3ccncc3)cc2C1=O,i,i,?,?,nt,nt,nt
Cc1ccc(O)c(-c2n[nH]c3c2C(c2ccccc2F)N(Cc2ccco2)C3=O)c1 (stereo not drawn),i,?,i,i,i,i,25.1µM
N#CC1=C(N)C(C#N)(C#N)C(c2cccnc2)C2COCC=C12 (stereo not drawn),i,?,i,i,i,i,40µM
Cc1cc(C)cc(N(C(=O)c2ccco2)C(C(=O)NC2CCCC2)c2ccncc2)c1 (stereo not drawn),i,?,i,i,i,i,45µM
CCn1c(=O)c2cc(C(=O)N(C)c3cc(C)ccc3OC)sc2c2ccccc21,i,?,i,i,i,i,32µM

# Screening data as filed in PubChem BioAssay.
